From PubChem BioAssay (NCI)
Compounds without any hit were thinned out: in the full panel of roughly 79,000, 15% have a hit. Active and inactive are the calls of the source. No stated cut-off is given here; in the data, active means growth inhibition above about 70%; inactive means the rest.

Columns and labels:
[1] = NCI Yeast Anticancer Drug Screen. Data for the wt2 strain (AID 169);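 further: 0% = growth of vehicle-treated yeast cultures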; details: S. cerevisiae wt2 strain growth inhibition, active compounds read high
Outline: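 Steps: yeast strain treated with compound; growth recorded; inhibition calculated relative to cultures given vehicle alone.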

[2] = NCI Yeast Anticancer Drug Screen. Data for the mlh1 strain (AID 171);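 further: 0% = growth of vehicle-treated control cultures of the same strain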; details: S. cerevisiae mlh1 strain growth inhibition, active compounds read high
Outline: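 Yeast screen: mutant strain plus compound, growth scored against vehicle control wells.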

[3] = NCI Yeast Anticancer Drug Screen. Data for the sgs1 strain (AID 173);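 further: 0% = growth of vehicle-only control cultures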; details: S. cerevisiae sgs1 mutant, active compounds read high
Outline: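 Inhibition of yeast growth served as the measure. The mutant strain was treated with each compound, and growth was normalised to cultures receiving vehicle alone.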

[4] = NCI Yeast Anticancer Drug Screen. Data for the mlh1 rad18 strain (AID 175); details: S. cerevisiae mlh1 rad18 strain growth inhibition, active compounds read high
Outline: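 Compound-treated yeast growth, normalised to vehicle controls. Strain bears defined DNA repair mutations.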

[5] = NCI Yeast Anticancer Drug Screen. Data for the rad18 strain (AID 177); details: S. cerevisiae rad18 mutant growth inhibition, active compounds read high
Outline: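 Inhibition values reflect reduced yeast growth compared with vehicle-treated controls, using a strain engineered with a DNA damage repair defect.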

[6] = NCI Yeast Anticancer Drug Screen. Data for the rad52 strain (AID 147);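 further: 0% = growth of vehicle-treated control cultures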; details: S. cerevisiae rad52 mutant growth inhibition, active compounds read high
Outline: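 Genetically altered yeast (DNA damage repair defect) treated with compound; inhibition calculated relative to vehicle.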

[7] = NCI Yeast Anticancer Drug Screen. Data for the wt1 strain (AID 149);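 further: 0% = growth of vehicle-treated wt1 cultures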; details: S. cerevisiae wt1 strain (SPY 50644) growth inhibition, active compounds read high
Outline: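 Growth inhibition read against vehicle controls after compound exposure of the wt1 yeast strain.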

[8] = NCI Yeast Anticancer Drug Screen. Data for the rad50EPP+ strain (AID 151);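 further: 0% = growth of vehicle-treated control cultures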; details: S. cerevisiae rad50 mutant strain, active compounds read high
Outline: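 Strain rad50EPP+; compound exposure; % growth inhibition vs vehicle.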

[9] = NCI Yeast Anticancer Drug Screen. Data for the mgt1 strain (AID 153); details: S. cerevisiae mgt1 mutant growth inhibition, active compounds read high
Outline: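 Read-out: yeast growth inhibition vs vehicle control. Strain mgt1, drawn from a panel altered in DNA damage repair or cell cycle control.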

[10] = NCI Yeast Anticancer Drug Screen. Data for the rad50 strain (AID 155);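 further: 0% = growth of vehicle-only cultures of the same strain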; details: S. cerevisiae rad50 strain growth inhibition, active compounds read high
Outline: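 Readout: growth inhibition relative to vehicle-treated cultures. Compound exposure was carried out in a genetically defined yeast strain deficient in DNA damage repair.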

[11] = NCI Yeast Anticancer Drug Screen. Data for the mec2-1 strain (AID 157); details: S. cerevisiae mec2-1 strain, active compounds read high
Outline: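 Cells of the genetically defined mec2-1 yeast strain are incubated with test compound. Inhibition of growth is calculated against vehicle-treated controls.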

[12] = NCI Yeast Anticancer Drug Screen. Data for the rad14 strain (AID 159);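 further: 0% = growth of vehicle-treated control cultures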; details: S. cerevisiae rad14 strain growth inhibition, active compounds read high
Outline: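 Growth inhibition vs vehicle controls; genetically altered yeast strain (DNA damage repair defect) treated with test compounds.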

[13] = NCI Yeast Anticancer Drug Screen. Data for the sgs1 mgt1 strain (AID 161);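 further: 0% = growth of cultures given vehicle only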; details: S. cerevisiae sgs1 mgt1 strain, active compounds read high
Outline: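 Test agents were incubated with a DNA-repair-mutant yeast strain. Growth was then read and compared against vehicle-treated controls.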

[14] = NCI Yeast Anticancer Drug Screen. Data for the CLN2oe strain (AID 163);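 further: 0% = growth of vehicle-only control cultures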; details: S. cerevisiae CLN2oe strain, active compounds read high
Outline: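 Strain altered in cell-cycle control, incubated with compound; growth compared to solvent-treated controls.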

[15] = NCI Yeast Anticancer Drug Screen. Data for the cln2 rad14 strain (AID 165);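 further: 0% = growth equal to vehicle treated cultures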; details: S. cerevisiae cln2 rad14 strain, active compounds read high
Outline: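 The screen exposed genetically defined yeast (cln2 rad14) to test compounds and scored growth inhibition relative to vehicle-treated controls.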

[16] = NCI Yeast Anticancer Drug Screen. Data for the bub3 strain (AID 167); details: S. cerevisiae bub3 mutant strain, active compounds read high
Outline: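 Readout: yeast growth inhibition, expressed relative to vehicle-only wells. The test organism is a mutant strain from a panel with lesions in DNA repair or checkpoint genes.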

[17] = at 5.0 µM (retest, dose inferred, filed as 0.5)
[18] = at 50.0 µM (retest, dose inferred, filed as 5.0)

Measured: growth inhibition

CN(N=O)C(=O)Nc1ccc(C(=O)O)cc1
active: [5]; at 11.0 µM 81% | [5]; at 33.0 µM 90% | [5]; at 100.0 µM 93%
inactive: [1]; at 1.2 µM -3% | [1]; at 3.7 µM -2% | [1]; at 11.0 µM -1% | [1]; at 33.0 µM 0% | [1]; at 100.0 µM 6% | [2]; at 1.2 µM -6% | [2]; at 3.7 µM 1% | [2]; at 11.0 µM -1% | [2]; at 33.0 µM -21% | [2]; at 100.0 µM -12% | [3]; at 1.2 µM 2% | [3]; at 3.7 µM 8% | [3]; at 11.0 µM 20% | [3]; at 33.0 µM 35% | [3]; at 100.0 µM 55% | [4]; [17] 16% | [4]; [18] 51% | [4]; at 50.0 µM 32.9% | [5]; at 1.2 µM 18% | [5]; at 3.7 µM 47%

O=C(NOC(=O)c1ccc([N+](=O)[O-])cc1)c1ccc(Cl)cc1
inactive: [6]; at 1.2 µM -1% | [6]; at 3.7 µM 4% | [6]; at 11.0 µM 31% | [7]; at 1.2 µM -30% | [7]; at 3.7 µM -31% | [7]; at 11.0 µM -9% | [8]; at 1.2 µM -19% | [8]; at 3.7 µM 23% | [8]; at 11.0 µM 68% | [9]; at 1.2 µM -58% | [9]; at 3.7 µM -33% | [9]; at 11.0 µM 1% | [10]; at 1.2 µM -36% | [10]; at 3.7 µM -40% | [10]; [17] 6% | [10]; at 11.0 µM 10% | [11]; at 1.2 µM -84% | [11]; at 3.7 µM -64% | [11]; [17] -4% | [11]; at 11.0 µM -15% | [12]; at 1.2 µM -52% | [12]; at 3.7 µM -27% | [12]; at 11.0 µM -7% | [13]; [17] 10% | [14]; at 1.2 µM -18% | [14]; at 3.7 µM 6% | [14]; at 11.0 µM 15% | [15]; [17] 36% | [16]; at 1.2 µM -19% | [16]; at 3.7 µM -18% | [16]; [17] 0% | [16]; at 11.0 µM -4% | [16]; at 33.0 µM 67% | [1]; at 1.2 µM -47% | [1]; at 3.7 µM -27% | [1]; at 11.0 µM 11% | [2]; at 1.2 µM -35% | [2]; at 3.7 µM -35% | [2]; at 11.0 µM -1% | [3]; at 1.2 µM -39% | [3]; at 3.7 µM -17% | [3]; at 11.0 µM 48% | [4]; [17] 14% | [5]; at 1.2 µM -11% | [5]; at 3.7 µM 2% | [5]; at 11.0 µM 43%
active: [6]; at 33.0 µM 89% | [6]; at 100.0 µM 97% | [7]; at 33.0 µM 84% | [7]; at 100.0 µM 96% | [8]; at 33.0 µM 85% | [8]; at 100.0 µM 94% | [9]; at 33.0 µM 90% | [9]; at 100.0 µM 97% | [10]; at 33.0 µM 83% | [10]; [18] 89% | [10]; at 50.0 µM 92.4% | [10]; at 100.0 µM 95% | [11]; at 33.0 µM 82% | [11]; [18] 93% | [11]; at 50.0 µM 92.7% | [11]; at 100.0 µM 97% | [12]; at 33.0 µM 88% | [12]; at 100.0 µM 97% | [13]; [18] 94% | [13]; at 50.0 µM 91.3% | [14]; at 33.0 µM 80% | [14]; at 100.0 µM 98% | [15]; [18] 96% | [15]; at 50.0 µM 89% | [16]; [18] 89% | [16]; at 50.0 µM 90% | [16]; at 100.0 µM 95% | [1]; at 33.0 µM 87% | [1]; at 100.0 µM 97% | [2]; at 33.0 µM 89% | [2]; at 100.0 µM 96% | [3]; at 33.0 µM 88% | [3]; at 100.0 µM 95% | [4]; [18] 96% | [4]; at 50.0 µM 89.7% | [5]; at 33.0 µM 90% | [5]; at 100.0 µM 96%

COc1ccc(/C=C2\SC(=S)N(/C=C3\C(=O)N(c4ccccc4)N=C3C)C2=O)cc1OC
active: [6]; at 100.0 µM 77% | [7]; at 100.0 µM 76% | [9]; at 33.0 µM 79% | [9]; at 100.0 µM 89% | [10]; at 100.0 µM 71% | [11]; at 50.0 µM 73.2% | [11]; at 100.0 µM 80% | [12]; at 100.0 µM 74% | [13]; [18] 83% | [13]; at 50.0 µM 79.2% | [14]; at 100.0 µM 71% | [1]; at 33.0 µM 82% | [1]; at 100.0 µM 89% | [2]; at 33.0 µM 81% | [2]; at 100.0 µM 88% | [3]; at 33.0 µM 86% | [3]; at 100.0 µM 90% | [4]; at 50.0 µM 76.2% | [5]; at 100.0 µM 74%
inactive: [6]; at 1.2 µM 3% | [6]; at 3.7 µM 8% | [6]; at 11.0 µM 25% | [6]; at 33.0 µM 64% | [7]; at 1.2 µM 3% | [7]; at 3.7 µM 5% | [7]; at 11.0 µM 11% | [7]; at 33.0 µM 48% | [8]; at 1.2 µM -1% | [8]; at 3.7 µM 6% | [8]; at 11.0 µM 24% | [8]; at 33.0 µM 55% | [8]; at 100.0 µM 58% | [9]; at 1.2 µM 1% | [9]; at 3.7 µM 3% | [9]; at 11.0 µM 27% | [10]; at 1.2 µM -5% | [10]; at 3.7 µM -10% | [10]; [17] 5% | [10]; at 11.0 µM 9% | [10]; at 33.0 µM 61% | [10]; [18] 51% | [10]; at 50.0 µM 63.4% | [11]; at 1.2 µM 3% | [11]; at 3.7 µM 4% | [11]; [17] -7% | [11]; at 11.0 µM 18% | [11]; at 33.0 µM 65% | [11]; [18] 52% | [12]; at 1.2 µM 3% | [12]; at 3.7 µM 4% | [12]; at 11.0 µM 26% | [12]; at 33.0 µM 66% | [13]; [17] -4% | [14]; at 1.2 µM -18% | [14]; at 3.7 µM -9% | [14]; at 11.0 µM 3% | [14]; at 33.0 µM 58% | [15]; [17] -5% | [15]; [18] 61% | [15]; at 50.0 µM 50.8% | [16]; at 1.2 µM -2% | [16]; at 3.7 µM 0% | [16]; [17] 5% | [16]; at 11.0 µM 11% | [16]; at 33.0 µM 42% | [16]; [18] 17% | [16]; at 50.0 µM 67.6% | [16]; at 100.0 µM 65% | [1]; at 1.2 µM -2% | [1]; at 3.7 µM 2% | [1]; at 11.0 µM 26% | [2]; at 1.2 µM 0% | [2]; at 3.7 µM 3% | [2]; at 11.0 µM 25% | [3]; at 1.2 µM 4% | [3]; at 3.7 µM 15% | [3]; at 11.0 µM 42% | [4]; [17] 7% | [4]; [18] 67% | [5]; at 1.2 µM 5% | [5]; at 3.7 µM 17% | [5]; at 11.0 µM 37% | [5]; at 33.0 µM 68%
